Bioassay records (PubChem BioAssay)
HCMV inh: inhibitors of human cytomegalovirus. HFF cells, HCMV-luciferase reporter, 72 h; hits give low values. activity change, negative = inhibition, % at 57.5 µM. actives 4.5% (n = 410,000); in the data active means activity change below about -60%; inconclusive means no clear call, values can overlap the other calls; inactive means above about -39%
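Human foreskin fibroblasts infected with luciferase-reporter HCMV at MOI 1 PFU/cell, compounds at two doses. Luciferase measured 72 h post infection; normalized to buffer-only basal and Salinomycin (10uM) controls.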
LASV entry inh: Lassa virus entry inhibition | Lassa virus pseudotype entry inhibition, cell reporter | Potency, µM (series often up to 37.9 µM), for the others: top-dose activity change, negative = inhibition, actives largely listed as inhibitors | actives 1.2% (n = 300,000); calls by dose curve; tested in HEK293 cells; further: potency means the concentration at half of the fitted maximal effect; nearly all actives have a fitted effect of over 50% in size
HCV inh: blocks hepatitis C virus; Huh7.5.1 HCVcc-Cre infection, luciferase reporter, 44 h; Potency, µM (doses to about 41.8 µM), without a hit: top-dose activity change, negative = inhibition, most hits filed as inhibitors; actives 3.4% (n = 340,000); further: potency means the concentration at half of the fitted maximal effect
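Antiviral activity was scored by luciferase reporter output from cells infected with HCVcc-Cre (~0.5 moi) in presence of compound, 44 h infection period, cells seeded 1,000/well 4 h prior.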
Pf growth 96h: P. falciparum growth inhibition at 96 hour, primary screen for plastid delayed-death inhibitors; P. falciparum luciferase reporter growth, 96 h; Potency, µM (top dose mostly 28.7 µM), for inactives: at the top dose activity change, negative = inhibition, actives largely listed as inhibitors; actives 6.9% (n = 320,000); further: potency means the concentration at half of the fitted maximal effect
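Two-generation exposure (96 h) targets delayed-death phenotype. Reporter parasites carrying integrated firefly luciferase, in red cells at 2% hematocrit and 0.05% parasitemia final, kept at 37 C, 5% CO2; luminescence loss indicates inhibition.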
Pf growth 48h: inhibits P. falciparum growth in the first generation, 48 h; P. falciparum luciferase growth in erythrocytes, 48 h; Potency, µM (titrated, usually from 28.7 µM), without a hit: at the highest dose activity change, negative = inhibition, hits mostly inhibitors; actives 5.9% (n = 310,000); AID 504832; further: potency means the concentration at half of the fitted maximal effect
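In quantitative HTS format, infected erythrocytes bearing luciferase-reporter parasites were treated for a single generation at 37 C. Luminescence after adding detection reagent served as the growth measure.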
Marburg entry inh: inhibitors of Marburg virus binding or cell entry | AID 540276 | actives 1.8% (n = 300,000) | Marburg virus pseudotyped entry inhibition, cell reporter | Potency, µM (highest dose often 37.8 µM), for the others: at the top dose activity change, negative = inhibition, actives largely listed as inhibitors; calls by dose curve; tested in HEK293 cells; further: potency means the concentration at half of the fitted maximal effect
* = called active by the depositor; ? = inconclusive; / = not tested or not shown; [ ] = remark or other dose. An excerpt weighted towards active compounds, which were near 14% of everything screened. Unless noted, the call rests on the fitted dose curve; in most records, active means well fitted inhibition curve with a large enough effect; inconclusive means small, poorly fitted or top-dose-only effect, or another doubt; inactive means no such curve, though single readings can be large or run the other way. On the % scale 0 is the no-effect control and ±100 the full control effect.

SMILES	HCMV inh	LASV entry inh	HCV inh	Pf growth 96h	Pf growth 48h	Marburg entry inh
Cc1ccc(C)c(SCC(=O)Nc2cccnc2Cl)c1	-20	/	-10%	?	10µM*	/
COc1cc(-c2nnc3n2N=C(c2ccccc2)CS3)cc(OC)c1OC	4	?	10µM*	?	?	?
COc1ccc(/C=C/C(=O)Nc2ccccc2C(=O)N2CCCC2)cc1	12	3%	14%	-3%	-10%	-12%
CCc1ccc(NC(=O)CCC(=O)c2ccc(C)cc2)cc1	-5	28%[46.1 µM]	16%	60%	5%	5%[46.1 µM]
CCN(CC)CCN(C(=O)c1ccco1)c1nc2cc(C)cc(C)c2s1	-33	?	/	/	/	/
O=C(Nc1ncccc1O)c1cccc(S(=O)(=O)N2CCc3ccccc32)c1	8	-8%	3%	?	4%	-26%
COc1ccccc1NS(=O)(=O)c1cc(NC(=O)Nc2ccccc2)ccc1N1CCCCC1	-24	?	?	1.5µM*	2.6µM*	?
C=CCn1c(O)c(N=Nc2ccccc2)c2ccccc21	50	6%[46.1 µM]	15%	-1%	2%	-14%[46.1 µM]
CCCCOc1ccccc1C(=O)Nc1nonc1-c1ccccc1	-99*	3%[46.1 µM]	/	/	/	1%[46.1 µM]
COc1ccc(C(=O)COC(=O)c2ccc(N(C)C)cc2)cc1	-10	-1%[46.1 µM]	-7%	48%	24%	0%[46.1 µM]
Cc1cc(=O)[nH]c(SCC(=O)Nc2ccc(Br)cc2)c1C#N	-2	6%	-10%	15µM*	/	-23%
CCN(CC)c1ccc(/C=C/c2cccc[n+]2C)c(OC)c1	-97*	?	0.89µM*	50%	0.37µM*	2.8µM*
CC1(C(=O)NCc2ccc(Cl)c(Cl)c2)Oc2ccccc2NC1=O (stereo not drawn)	?	?	-21%	?	?	-29%[46.1 µM]
CC(C)Nc1ccc(Nc2ccccc2)cc1	?	?	?	2.6µM*	4.1µM*	2%
CC(=O)Oc1ccc(C(=O)Nc2cccc(-c3nnc(-c4ccco4)o3)c2)cc1	-39	?	?	?	?	11µM*
c1ccc(Nc2nc(-c3ccccn3)cs2)cc1	143	?	?	-48%	6%	?
CC(CC(=O)N1CCN(C(=O)c2ccccc2)CC1)c1ccccc1 (stereo not drawn)	33	29%	27%	11%	19%	6%
COc1cc2[nH]c(=O)c(C(=O)NCc3ccc(F)cc3)c(O)c2cc1OC	-34	/	-2%	3.3µM*	-12%	/
C=CCOC(=O)NC(c1ccc(F)c(F)c1)C(C(C)=O)C(=O)OC (stereo not drawn)	/	/	/	/	/	26%[14.2 µM]
CCCCN(CC)CCNC(=O)CCC(=O)Nc1ccc2nc(N3CCN(C)CC3)cc(C)c2c1	0	/	-16%	-13%	?	/
COCCNC(=S)Nc1cc(OC)c(NC(=O)c2ccco2)cc1OC	-34	6%	13µM*	14%	18%	0%
O=S(=O)(c1ccc(Cl)nc1)N1CCC(Cc2ccccc2)CC1	1	/	20%	/	/	/
COc1ccccc1NS(=O)(=O)c1cc(NC(=O)c2cc[n+]([O-])cc2)ccc1N1CCCC1	?	-16%	-23%	?	?	-22%[46.1 µM]
Cc1nnc(SCC(=O)NNC(=O)C(C)C)[nH]c1=O	-26	29%	0%	12µM*	18%	3%
Fc1ccccc1NC(=S)NCCc1ccc(Cl)cc1	20	-17%[46.1 µM]	-8%	?	?	?
SMILES	HCMV inh	LASV entry inh	HCV inh	Pf growth 96h	Pf growth 48h	Marburg entry inh
CC(=O)c1ccc(OCc2cc(C(=O)N3CCC(c4ccncc4)CC3)no2)cc1	-81*	/	?	4%	3%	/
COc1ccc(-c2ccc3c(c2)S(=O)(=O)c2cccc(C(=O)NCCOc4ccccc4Cl)c2C3=O)cc1OC	-98*	/	?	/	/	/
O=C(NCCSc1ccc(Cl)cc1)c1ccc(CN2CCOCC2)cc1	-36	-4%	?	-8%	-19%	?
CCOc1ccc(NC(=O)CN2C(=O)c3ccccc3Sc3ccc(C(=O)OC)cc32)cc1	14	2%[46.1 µM]	/	/	/	/
CCCc1cnc2c(c1SCC(=O)Nc1ccc(C)c(Cl)c1)c(=O)n(C)c(=O)n2C	-24	-26%[46.1 µM]	/	/	/	/
O=C(NNC(=O)c1ccccc1-c1ccccc1C(=O)O)c1ccccc1	-25	-1%[46.1 µM]	12%	5%	16%	13%[46.1 µM]
CCOC(=O)c1ccc(-n2c(C)ccc2C)cc1	1	-3%	32%	7.4µM*	-23%	5%
CCCCC(=O)NC(=S)NNC(=O)CCc1ccccc1	-22	/	-1%	3%	?	/
CCc1ccc(NC(=O)C[n+]2cc(-c3ccc(C)cc3)n3c2CCC3)cc1	19	/	?	1.5µM*	2.9µM*	/
COc1ccccc1CNC(=O)CCc1c(C)c2ccc(OC)c(C)c2oc1=O	-4	-9%[46.1 µM]	/	/	/	?
c1ccc(-c2ccc(-c3cn4c(n3)CCC4)cc2)cc1	-62*	10µM*	?	27%	/	7.1µM*
COc1ccc(-c2cc(OC)c3c(C)oc(C)c3c(=O)c2)cc1OC	70	?	?	29%	4.7µM*	-4%
COc1ccc(CN2C(=O)Cc3c2nc(N)c2c(N)nc(N4CCCCC4)c(C#N)c32)cc1	/	/	-14%	?	?	/
O=C(Cn1c(=O)n(-c2ccccc2Cl)c(=O)c2sc3ccccc3c21)N1CCCC1	-4	3%[46.1 µM]	/	/	/	-5%[46.1 µM]
C=CCN1C(=O)/C(=C\c2ccc(OC(=O)c3ccco3)c(OC)c2)SC1=S	-29	/	-15%	?	-26%	/
O=C1C=C(Nc2ccccc2)C(=O)c2ccccc21	-30	/	-16%	2.3µM*	?	/
CCn1c2ccccc2c2cc(C3C(C#N)=C(N)Oc4n[nH]c(COC)c43)ccc21 (stereo not drawn)	-32	?	?	-1%	4%	5.2µM*
CCCN1CCc2c(sc(NC(=O)CCS(=O)(=O)c3ccccc3)c2C(N)=O)C1	-92*	2%	-22%	?	?	2%
Oc1ccccc1CN(CCc1ccccc1)Cc1ccccc1	29	/	20%	?	?	/
O=C(NN(C(=O)C1CC1)c1nc2ccccc2s1)C1CC1	-3	0%	10%	4.1µM*	27%	-3%
CCC(C(=O)Nc1cc(-c2nc3cccnc3s2)ccc1C)c1ccccc1 (stereo not drawn)	49	-2%[46.1 µM]	/	/	/	/
CCn1cc(C(=O)NC2CC3CCC2C3)c(=O)c2ccc(C)nc21 (stereo not drawn)	/	/	/	5.2µM*	-13%	0%
